Where “and” joins values, the source holds several entries; their conditions need not be identical. Equal entries are not always repeated. Inconclusive results are not listed. The source holds several records for some structures; these can differ, active in one and inactive in another. Calls of active or inactive are those of the source. Unless noted, the call rests on the fitted dose curve; in most records, active means well fitted curve in the direction sought with a large enough effect in the repeat runs; inconclusive means weak or mixed curves; inactive means no such curve, though single readings can be large; an effect the other way counts as inactive or inconclusive.
Legend:
[1] = qHTS assay to identify aromatase inhibitors - cell viability counter screen (AID 743084);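 further: cells stimulated with testosterone during compound exposure; nearly all actives have a fitted effect of over 55% in size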; further: potency means the concentration at half of the fitted maximal effect
[2] = biological target: Aryl hydrocarbon receptor (Homo sapiens) (UniProt P35869); experiment: qHTS assay to identify small molecule that activate the aryl hydrocarbon receptor (AhR) signaling pathway (AID 743085); further: nearly all actives have a fitted effect of over 15% in size; further: potency means the concentration at half of the fitted maximal effect;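 on activation: HG2L7.5c1 human HepG2 liver cells with stably integrated DRE-driven firefly reporter; series mostly up to about 70 µM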
Aryl hydrocarbon receptor (Homo sapiens), sequence (P35869 whole entry, looked up): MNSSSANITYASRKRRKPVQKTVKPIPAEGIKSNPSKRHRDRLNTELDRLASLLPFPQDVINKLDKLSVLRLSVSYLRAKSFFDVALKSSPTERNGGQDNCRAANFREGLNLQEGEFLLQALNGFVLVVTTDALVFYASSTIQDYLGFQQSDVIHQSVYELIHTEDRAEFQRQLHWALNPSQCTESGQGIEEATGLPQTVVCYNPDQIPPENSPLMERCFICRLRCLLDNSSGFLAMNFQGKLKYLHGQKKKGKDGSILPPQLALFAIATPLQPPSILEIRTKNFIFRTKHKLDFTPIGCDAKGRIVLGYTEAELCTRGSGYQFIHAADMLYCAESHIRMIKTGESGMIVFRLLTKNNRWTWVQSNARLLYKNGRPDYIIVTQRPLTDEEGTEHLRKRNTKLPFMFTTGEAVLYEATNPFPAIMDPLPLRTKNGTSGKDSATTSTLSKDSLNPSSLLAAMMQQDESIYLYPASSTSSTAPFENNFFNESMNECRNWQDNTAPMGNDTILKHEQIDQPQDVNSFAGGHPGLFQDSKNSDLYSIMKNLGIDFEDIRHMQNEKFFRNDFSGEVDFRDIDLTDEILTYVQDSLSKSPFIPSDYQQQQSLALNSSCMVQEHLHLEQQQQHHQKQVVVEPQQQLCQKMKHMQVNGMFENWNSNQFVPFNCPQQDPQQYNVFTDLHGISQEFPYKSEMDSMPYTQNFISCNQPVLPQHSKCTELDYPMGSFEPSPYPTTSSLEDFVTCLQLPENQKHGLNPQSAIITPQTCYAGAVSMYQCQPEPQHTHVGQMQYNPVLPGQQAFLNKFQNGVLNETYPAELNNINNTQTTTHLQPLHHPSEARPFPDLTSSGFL
Outline: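 Compounds were tested in HepG2 hepatocellular carcinoma cells harbouring a stably integrated luciferase gene under control of 20 DREs. Increased reporter signal after 24 h treatment at 37C was taken as AhR activation.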

[3] = qHTS assay to identify small molecule that activate the aryl hydrocarbon receptor (AhR) signaling pathway - cell viability counter screen (AID 743086); further: nearly all actives have a fitted effect of over 45% in size; further: potency means the concentration at half of the fitted maximal effect
Outline: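 HepG2-AhR-luc (HG2L7.5c1) cells, 4000/well, were preincubated 5 h at 37C, exposed to compound in qHTS format for 24 hr at 37C, then given CellTiter-Fluor for 30 min; viability was read as fluorescence in the reporter wells.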

[4] = biological target: Peroxisome proliferator-activated receptor gamma (Homo sapiens) (UniProt P37231); experiment: qHTS assay to identify small molecule agonists of the peroxisome proliferator-activated receptor gamma (PPARg) signaling pathway (AID 743094; active means well fitted activation curve with a large enough effect in the signal ratio in the repeat runs, not every such curve was filed as active; the % refers to the signal ratio)
Peroxisome proliferator-activated receptor gamma (Homo sapiens), sequence (P37231 whole entry, looked up): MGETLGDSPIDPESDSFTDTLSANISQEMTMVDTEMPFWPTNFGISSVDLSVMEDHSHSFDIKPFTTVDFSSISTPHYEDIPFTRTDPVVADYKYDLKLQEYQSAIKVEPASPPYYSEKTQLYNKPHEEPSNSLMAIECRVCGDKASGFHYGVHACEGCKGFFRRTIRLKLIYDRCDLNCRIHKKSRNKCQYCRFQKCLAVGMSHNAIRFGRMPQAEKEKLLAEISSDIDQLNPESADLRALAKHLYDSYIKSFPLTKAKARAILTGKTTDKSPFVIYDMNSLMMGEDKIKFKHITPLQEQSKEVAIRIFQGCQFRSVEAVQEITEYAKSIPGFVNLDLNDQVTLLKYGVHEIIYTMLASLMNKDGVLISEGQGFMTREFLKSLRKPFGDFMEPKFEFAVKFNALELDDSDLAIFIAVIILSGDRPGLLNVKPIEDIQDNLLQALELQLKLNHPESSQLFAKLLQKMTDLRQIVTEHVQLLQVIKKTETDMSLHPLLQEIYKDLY
Outline: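 Following 5 h plating at 37C, PPARg-bla HEK293H cells receive compound or DMSO for 17 h; fluorescence intensity is recorded after LiveBLAzer B/G loading for 1 h at room temperature.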

[5] = biological target: Peroxisome proliferator-activated receptor gamma (Homo sapiens) (UniProt P37231); experiment: qHTS assay to identify small molecule antagonists of the peroxisome proliferator-activated receptor gamma (PPARg) signaling pathway (AID 743191; calls by dose curve; further: nearly all actives have a fitted effect of over 30% in size; further: potency means the concentration at half of the fitted maximal effect)
Outline: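 GeneBLAzer PPARg UAS-bla HEK293H cells carrying a UAS-driven beta-lactamase reporter were plated at 3000 cells/well, preincubated 5 h at 37C, then given compound for 17 h at 37C; LiveBLAzer B/G FRET substrate was read after 1 h at room temperature.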

[6] = qHTS assay to identify small molecule antagonists of the peroxisome proliferator-activated receptor gamma (PPARg) signaling pathway - cell viability counter screen (AID 743194); further: nearly all actives have a fitted effect of over 55% in size; further: potency means the concentration at half of the fitted maximal effect
Outline: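 PPARg-UAS-bla HEK293H cells were plated, rested 5 h at 37 C, then treated with compounds plus rosiglitazone (50 nM final) for 17 h at 37 C; viability was then read by CellTiter-Glo luminescence after 30 min at room temperature.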

[7] = qHTS assay for small molecule agonists of the antioxidant response element (ARE) signaling pathway - cell viability counter screen (AID 743203; calls by dose curve; further: nearly all actives have a fitted effect of over 55% in size)
Outline: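 Compounds in DMSO were pinned onto ARE-bla HepG2 cells plated 5 hrs earlier at 2,000 cells/well. Sixteen hours later at 37C/5% CO2, CellTiter-Glo was added and luminescence measured after 30 min at room temperature.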

[8] = qHTS assay for small molecule activators of the heat shock response signaling pathway - cell viability counter screen (AID 743209); further: nearly all actives have a fitted effect of over 50% in size; further: potency means the concentration at half of the fitted maximal effect
Outline: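 Counter screen for cytotoxicity in HeLa HSE-bla reporter cells. Treatment was 5 h at 37 C; viability was detected by luminescent ATP assay (CellTiter-Glo) in the same wells as the beta-lactamase read.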

[9] = qHTS assay for small molecule activators of the heat shock response signaling pathway (AID 743210; active means well fitted activation curve with a large enough effect in the signal ratio in the repeat runs, with a control signal flat, not every such curve was filed as active; the % refers to the signal ratio; further: potency means the concentration at half of the fitted maximal effect;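 on activation: HeLa cells with beta-lactamase reporter driven by heat shock elements; series mostly up to about 63 µM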)
Outline: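 Reporter gene assay: HeLa cells stably bearing an HSE-bla construct, compound treatment 5 h at 37 C, LiveBLAzer substrate 2.5 h at RT, fluorescence intensity.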

[10] = qHTS assay to identify small molecule agonists of the peroxisome proliferator-activated receptor delta (PPARd) signaling pathway - cell viability counter screen (AID 743211); further: nearly all actives have a fitted effect of over 55% in size; further: potency means the concentration at half of the fitted maximal effect
Outline: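 Counter screen for cytotoxicity run in parallel with the PPARd reporter screen. Beta-lactamase reporter HEK293H cells exposed to compounds 17 h; ATP-based CellTiter-Glo luminescence quantified viability.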

[11] = biological target: Peroxisome proliferator-activated receptor delta (Homo sapiens) (UniProt Q03181); experiment: qHTS assay to identify small molecule agonists of the peroxisome proliferator-activated receptor delta (PPARd) signaling pathway (AID 743212; calls by dose curve)
Peroxisome proliferator-activated receptor delta (Homo sapiens), sequence (Q03181 whole entry, looked up): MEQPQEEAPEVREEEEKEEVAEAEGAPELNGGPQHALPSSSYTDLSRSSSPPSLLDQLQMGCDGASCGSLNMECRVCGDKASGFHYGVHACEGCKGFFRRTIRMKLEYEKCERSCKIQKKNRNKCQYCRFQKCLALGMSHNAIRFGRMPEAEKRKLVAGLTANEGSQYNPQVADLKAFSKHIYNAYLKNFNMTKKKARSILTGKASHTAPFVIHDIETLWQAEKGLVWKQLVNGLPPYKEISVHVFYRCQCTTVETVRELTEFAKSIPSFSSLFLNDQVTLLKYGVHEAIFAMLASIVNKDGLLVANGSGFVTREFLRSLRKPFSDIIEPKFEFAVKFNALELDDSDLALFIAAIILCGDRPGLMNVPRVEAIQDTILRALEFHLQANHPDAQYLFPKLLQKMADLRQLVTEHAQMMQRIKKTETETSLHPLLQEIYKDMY
Outline: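 A PPARd-bla HEK293H line with beta-lactamase under an Upstream Activator Sequence is treated with compounds at 37 C. Substrate loading for 2 h at room temperature precedes the fluorescence measurement.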

[12] = biological target: Peroxisome proliferator-activated receptor delta (Homo sapiens) (UniProt Q03181); experiment: qHTS assay to identify small molecule antagonists of the peroxisome proliferator-activated receptor delta (PPARd) signaling pathway (AID 743215; active means well fitted inhibition curve with a large enough effect in the signal ratio in the repeat runs, not every such curve was filed as active; the % refers to the signal ratio;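 further: cells stimulated with agonist L165041 at 300 nM final during compound exposure; series mostly up to about 62 µM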)
Outline: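 With L165041 present at 300 nM final, compounds were incubated 17 h at 37 C on PPARd UAS-bla HEK293H cells. A FRET-based beta-lactamase substrate was then applied for 2 h at room temperature and fluorescence intensity recorded.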

[13] = qHTS assay to identify small molecule agonists of the farnesoid-X-receptor (FXR) signaling pathway - cell viability counter screen (AID 743218); further: nearly all actives have a fitted effect of over 45% in size
Outline: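 After 16 h at 37 C with test compounds, FXR-bla HEK 293T cells were given LiveBLAzer B/G substrate for 2 h at RT and then CellTiter-Glo; luminescence was taken after 30 min.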

[14] = qHTS assay to identify small molecule antagonists of the farnesoid-X-receptor (FXR) signaling pathway - cell viability counter screen (AID 743221; active means well fitted cell-killing curve with a large enough effect in the repeat runs, not every such curve was filed as active; further: nearly all actives have a fitted effect of over 50% in size)
Outline: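 Multiplexed counter screen: viability of FXR-bla HEK 293T cells under agonist stimulation by chenodeoxycholic acid (50 uM, final) and test compound for 16 h at 37 C, measured by CellTiter-Glo luminescence in the reporter wells.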

[15] = biological target: Vitamin D3 receptor (Homo sapiens) (UniProt P11473); experiment: qHTS assay to identify small molecule agonists of the vitamin D receptor (VDR) signaling pathway (AID 743222; calls by dose curve)
Vitamin D3 receptor (Homo sapiens), sequence (P11473 whole entry, looked up): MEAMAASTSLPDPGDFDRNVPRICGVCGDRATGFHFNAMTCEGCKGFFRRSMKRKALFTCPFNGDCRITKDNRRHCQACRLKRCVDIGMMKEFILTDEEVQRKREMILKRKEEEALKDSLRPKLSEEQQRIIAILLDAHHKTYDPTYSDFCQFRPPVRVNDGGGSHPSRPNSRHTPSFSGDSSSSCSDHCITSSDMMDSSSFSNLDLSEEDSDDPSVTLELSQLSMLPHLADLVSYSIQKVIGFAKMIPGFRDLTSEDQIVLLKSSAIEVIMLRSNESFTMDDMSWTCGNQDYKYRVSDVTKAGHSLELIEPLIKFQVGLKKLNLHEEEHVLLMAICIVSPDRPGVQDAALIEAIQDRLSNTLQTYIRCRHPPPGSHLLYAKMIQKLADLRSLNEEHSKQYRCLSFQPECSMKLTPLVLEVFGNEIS
Outline: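 VDR-bla cells were seeded, left 4 h, treated with compounds in DMSO for 16 h, incubated 2 h at RT with B/G FRET substrate, and read for fluorescence.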

[16] = biological target: Vitamin D3 receptor (Homo sapiens) (UniProt P11473); experiment: qHTS assay to identify small molecule antagonists of the vitamin D receptor (VDR) signaling pathway (AID 743223; active means well fitted inhibition curve with a large enough effect in the signal ratio in the repeat runs, not every such curve was filed as active; the % refers to the signal ratio)
Outline: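 Cells carrying a VDR-driven beta-lactamase reporter (VDR-bla) were co-treated with compound and 3 nM final 1alpha,25-dihydroxyvitamin D3 for 16 h at 37C; reporter activity was measured as FRET substrate fluorescence after 2 h at room temperature.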

[17] = biological target: Bile acid receptor (Homo sapiens) (UniProt Q96RI1); experiment: qHTS assay to identify small molecule agonists of the farnesoid-X-receptor (FXR) signaling pathway (AID 743220; active means well fitted activation curve with a large enough effect in the signal ratio in the repeat runs, not every such curve was filed as active; the % refers to the signal ratio)
Bile acid receptor (Homo sapiens), sequence (Q96RI1 whole entry, looked up): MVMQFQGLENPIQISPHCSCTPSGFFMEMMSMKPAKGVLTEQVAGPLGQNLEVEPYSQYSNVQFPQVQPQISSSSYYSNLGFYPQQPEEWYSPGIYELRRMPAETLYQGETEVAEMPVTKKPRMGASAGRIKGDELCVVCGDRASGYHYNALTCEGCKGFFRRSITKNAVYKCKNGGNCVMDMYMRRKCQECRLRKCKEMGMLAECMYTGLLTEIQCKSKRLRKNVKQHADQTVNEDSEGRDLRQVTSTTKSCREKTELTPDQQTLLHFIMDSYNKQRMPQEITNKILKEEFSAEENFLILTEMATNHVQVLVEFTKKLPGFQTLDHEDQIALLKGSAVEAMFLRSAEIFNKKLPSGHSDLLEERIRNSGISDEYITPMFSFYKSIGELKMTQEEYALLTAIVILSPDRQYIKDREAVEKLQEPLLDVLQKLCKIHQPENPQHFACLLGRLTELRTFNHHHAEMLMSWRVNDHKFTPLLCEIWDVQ
Outline: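 Beta-lactamase reporter under UAS control in GeneBLAzer FXR HEK 293T cells (5000/well) measured with LiveBLAzer FRET substrate after 2 h at room temperature. Compound exposure lasted 16 h at 37C.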

[18] = biological target: Bile acid receptor (Homo sapiens) (UniProt Q96RI1); experiment: qHTS assay to identify small molecule antagonists of the farnesoid-X-receptor (FXR) signaling pathway (AID 743217; active means well fitted inhibition curve with a large enough effect in the signal ratio in the repeat runs, not every such curve was filed as active; the % refers to the signal ratio)
Outline: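 In this cell-based antagonist screen, inhibition of CDCA-driven (50 uM final) UAS-beta-lactamase expression in HEK 293T cells was measured by FRET fluorescence following 16 h compound exposure at 37 °C.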

[19] = qHTS assay to identify small molecule antagonists of the peroxisome proliferator-activated receptor delta (PPARd) signaling pathway - cell viability counter screen (AID 743213); further: nearly all actives have a fitted effect of over 50% in size; further: potency means the concentration at half of the fitted maximal effect
Outline: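 Cytotoxicity counter screen: CellTiter-Glo luminescence read 30 min after addition, in the same wells as the reporter assay. There, PPARd UAS-bla HEK293H cells (3000/well) were treated 17 h at 37 C with compound and 300 nM L165041.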

[20] = qHTS assay for small molecule agonists of the antioxidant response element (ARE) signaling pathway (AID 743202; active means well fitted activation curve with a large enough effect in the signal ratio in the repeat runs, not every such curve was filed as active; the % refers to the signal ratio)
Outline: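 Compounds delivered in DMSO to ARE-bla HepG2 cells (2,000 cells/well, pre-incubated 5 h) and left 16 h at 37 C. LiveBLAzer B/G FRET substrate then added for 2 h at RT before fluorescence reading.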

Measured: Potency

CC(C)=C1CC[C@@H](C)CC1=O
inactive: [1] | [2] | [3] | [4] | [5] | [6] | [7] | [8] | [9] | [10] | [11] | [12] | [13] | [14] | [15] | [16]

Cc1ccc2ccc3cccc4ccc1c2c34
inactive: [1] | [2] | [3] | [4] | [5] | [7] | [8] | [9] | [11] | [12] | [13] | [17] | [14]

CCN(CC)c1ccc(N)cc1
inactive: [4] | [5] | [18]
active: [1] 31.5 µM | [2] 25 µM | [3] 56 µM

CC(=O)Oc1ccc(C2(c3ccc(OC(C)=O)cc3)C(=O)Nc3ccccc32)cc1
inactive: [1] | [2] | [3] | [4] | [5] | [6] | [7] | [8] | [9] | [10] | [11] | [19] | [12] | [13] | [14] | [16]

S=C(SSSSSSC(=S)N1CCCCC1)N1CCCCC1
inactive: [2] | [4] | [5] | [6] | [7] | [17] | [16]
active: [1] 0.379 µM | [3] 2.39 µM | [8] 0.0763 µM | [19] 0.382 µM

CCCCCCCOC(=O)c1ccc(O)cc1
active: [5] 43.6 µM
inactive: [1] | [2] | [3] | [4] | [7] | [13] | [17] | [14] | [15]

Clc1ccc(C(c2ccccc2Cl)C(Cl)Cl)cc1 (configuration not stated)
inactive: [1] | [2] | [3] | [4] | [5] | [7] | [8] | [11] | [19] | [12] | [13] | [17] | [14]
active: [6] 54.9 µM | [10] 49 µM

O=C(O)CC(=O)O
inactive: [1] | [2] | [3] | [4] | [5] | [6] | [7] | [8] | [9] | [10] | [11] | [12] | [13] | [14] | [15] | [16]

NCCCCCCNCCCCCCN
inactive: [1] | [2] | [3] | [4] | [5] | [6] | [7] | [8] | [9] | [10] | [11] | [19] | [12] | [18] | [13] | [17] | [14] | [15] | [16]

CCCCCCCCCCCCCCCC
inactive: [1] | [2] | [3] | [4] | [5] | [6] | [7] | [8] | [9] | [10] | [11] | [19] | [12] | [13]

Cc1occc1SSc1ccoc1C
active: [1] 43.3 µM | [9] 23.6 µM
inactive: [2] | [3] | [4] | [5] | [6] | [7] | [11] | [19] | [18] | [13] | [16]

C(=C/c1ccccc1)/c1ccccc1
inactive: [1] | [2] | [3] | [4] | [5] | [6] | [7] | [8] | [9] | [11] | [19] | [12] | [18] | [13] | [17] | [15] | [16]

O=C1OC(OC(=O)c2cccnc2Nc2cccc(C(F)(F)F)c2)c2ccccc21 (configuration not stated)
inactive: [1] | [2] | [3] | [4] | [6] | [7] | [8] | [10] | [13] | [14] | [15]
active: [5] 11.9 µM

c1ccc(Nc2cccc3ccccc23)cc1
active: [1] 39.1 µM | [2] 49.2 µM and 54.5 µM
49.6 µM (active) and inactive: [5]
inactive: [3] | [4] | [6] | [20] | [7] | [8] | [9] | [19] | [12] | [13] | [15] | [16]

Cc1cn[nH]c1
inactive: [1] | [2] | [3] | [4] | [5] | [6] | [7] | [8] | [9] | [10] | [11] | [19] | [12] | [13] | [14]

Cc1c(C(=O)O)cccc1[N+](=O)[O-]
inactive: [1] | [2] | [3] | [4] | [5] | [6] | [7] | [8] | [10] | [11] | [18] | [13] | [17] | [16]
